# Laboratory results published in PubChem BioAssay (NCI).
# The panel holds about 83,000 compounds, 20% with a hit somewhere; the sample as a whole holds those more often.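 In brief: 96-well plates, 48 h treatment, single concentration, percent growth endpoint.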 Values without a mark were called inactive. Activity calls are given as the source filed them. How the source made its calls: active means growth percent below 10; inactive means the rest.
# What was measured:
# Assay in all cases: NCI-60 one-dose screen, 48 h (100 = growth as untreated, 0 = no growth, -100 = all killed)
# Conditions in all cases: 10 µM unless noted
# [1] = test system: NCI-H23 lung
# [2] = test system: NCI-H226 lung
# [3] = test system: NCI-H322M lung
# [4] = test system: HOP-62 NSCLC
# [5] = test system: NCI-H460 lung
# [6] = test system: HOP-92 NSCLC
# [7] = test system: NCI-H522 lung
# [8] = test system: A549/ATCC NSCLC
# [9] = test system: 786-0 renal
# [10] = test system: COLO 205 colon
# [11] = test system: DU-145 prostate
# [12] = test system: K-562 leukemia
# [13] = test system: MALME-3M melanoma
# [14] = test system: MDA-MB-231 breast
# [15] = test system: RXF 393 renal
# [16] = test system: SF-268 CNS
# [17] = test system: SF-295 CNS
# [18] = test system: UACC-257 melanoma
# [19] = test system: M14 melanoma
SMILES,growth [1] [%],growth [2],growth [3] [%],growth [4] [%],growth [5],growth [6] [%],growth [7],growth [8] [%],growth [9] [%],growth [10],growth [11],growth [12],growth [13] [%],growth [14] [%],growth [15],growth [16] [%],growth [17],growth [18],growth [19]
C[C@@H]1CCC2=C(CCC[C@]2(C)C(=O)O)[C@@]1(C)CCc1ccoc1,99.4,85.7%,93.4,96.5,96.9%,85.1,77%,75.8,112,112%,108%,116%,110,90,105%,95.1,102%,82.9%,103%
C=C1CC[C@@H]2[C@](C)(COC(C)=O)[C@H](OC(C)=O)CC[C@@]2(C)[C@@H]1CC(Nc1ccc(S(=O)(=O)Nc2ccc(Cl)nn2)cc1)C1=CCOC1=O (some centres not stated),58.2,-10% (active),57,47.9,14.5%,69.8,-34.5% (active),61.6,58.8,18%,40.2%,6.81% (active),55.3,23.8,-13.4% (active),43.3,92.8%,44%,10.7%
COc1ccc(C(=O)/C=C/c2cc3ccccc3[nH]c2=O)cc1,11.9,64.5%,61.5,29.7,3.4% (active),34.6,-31% (active),42.3,33.5,66.9%,-26.7% (active),16.7%,74.2,56.3,16.6%,28.9,48.9%,59.1%,59.6%
CN1CCOCCOCCOc2ccccc2NC(=O)c2nc(cnc2N)-c2ccc(cc2)S1(=O)=O,34.5,101%,36.8,92.4,34.3%,95.5,43.9%,49.8,18,27.9%,31.1%,15.9%,55.7,66.3,29.9%,63.3,57.7%,-34.6% (active),26.9%
COc1c(C2CC(=O)Nc3c2cnn3Cc2ccco2)cc2c(c1OC)OCO2 (configuration not stated),29.9,44.7%,55.4,12.2,2.88% (active),48.9,-2.1% (active),27.6,35.4,-49.1% (active),5.85% (active),5.69% (active),55.7,16,-30% (active),34.1,-20.6% (active),68.4%,9.85% (active)
CC(C)(C)c1nn(-c2ccccc2)c2c1CC1(CN2Cc2ccc3c(c2)OCO3)C(=O)c2ccccc2C1=O,106,110%,107,97.3,112%,97.2,141%,79.4,98.4,108%,112%,89.8%,148,94.6,93%,111,106%,104%,120%
COc1ccc(-c2cc(/C=C3\C(=O)Nc4ccc(Cl)cc43)[nH]n2)cc1,63.1,75.7%,77.3,55.5,37%,80.7,9.37% (active),35.7,82.3,37%,72.6%,24%,33.4,73.9,51%,66.3,47%,51.7%,44.7%
COc1cc(-c2c3sc(=O)[nH]c3nc3c2c(=O)[nH]n3C(C)C)cc2c1OCO2,108,96.3%,99.9,107,101%,114,96.8%,94.8,106,119%,119%,97.6%,121,101,94.5%,115,83.5%,99.2%,114%
